Data on five targets can be found in the supplement of paper PMC6411743.

± gives the standard deviation of the averaged measurements. The full data set covers some 5,400 targets. This sample favours those with the largest changes.

Compound in this assay: Nc1nc2c(ncn2[C@@H]2O[C@H](COP(=O)(O)OP(=O)(O)OP(=O)(O)O)[C@@H](O)[C@H]2O)c(=O)[nH]1 [guanosine triphosphate]
Description: NP40-soluble protein abundance relative to vehicle (solubility fold change) (ratio); higher = more soluble protein in presence of GTP. On the procedure: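 Solubility proteome profiling in Jurkat crude lysate. Lysate was treated with Mg-GTP (0.1-10 mM) for 10 min at room temperature and 3 min at 37 °C, then solubilised with 0.8% NP40 and benzonase, followed by ultracentrifugation. Proteins were quantified by TMT10 LC-MS/MS; the value is the NP40-soluble abundance relative to the NP40-processed vehicle, from 3 independent experiments.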

Chain of UniProt Q9C0B5 (Q9C0B5 whole entry): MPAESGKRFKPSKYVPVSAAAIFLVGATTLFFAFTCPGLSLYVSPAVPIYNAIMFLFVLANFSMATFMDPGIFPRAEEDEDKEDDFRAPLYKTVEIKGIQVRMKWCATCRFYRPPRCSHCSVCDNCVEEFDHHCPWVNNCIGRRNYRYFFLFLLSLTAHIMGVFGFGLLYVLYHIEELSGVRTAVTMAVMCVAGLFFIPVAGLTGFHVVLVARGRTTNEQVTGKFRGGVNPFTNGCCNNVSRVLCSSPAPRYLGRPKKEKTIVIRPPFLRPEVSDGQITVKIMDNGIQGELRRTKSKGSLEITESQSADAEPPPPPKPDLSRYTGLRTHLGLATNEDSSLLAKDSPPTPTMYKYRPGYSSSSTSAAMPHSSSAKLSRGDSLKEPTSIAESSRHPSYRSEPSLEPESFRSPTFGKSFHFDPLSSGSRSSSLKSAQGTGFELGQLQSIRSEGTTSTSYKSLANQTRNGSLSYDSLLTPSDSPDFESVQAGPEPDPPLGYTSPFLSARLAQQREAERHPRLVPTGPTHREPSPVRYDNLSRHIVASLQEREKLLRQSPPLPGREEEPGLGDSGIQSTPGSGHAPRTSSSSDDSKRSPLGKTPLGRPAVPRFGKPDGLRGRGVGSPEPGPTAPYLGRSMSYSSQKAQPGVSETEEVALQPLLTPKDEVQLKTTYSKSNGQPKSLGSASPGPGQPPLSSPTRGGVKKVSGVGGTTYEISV
Chain of UniProt Q9UL25 (Q9UL25 whole entry): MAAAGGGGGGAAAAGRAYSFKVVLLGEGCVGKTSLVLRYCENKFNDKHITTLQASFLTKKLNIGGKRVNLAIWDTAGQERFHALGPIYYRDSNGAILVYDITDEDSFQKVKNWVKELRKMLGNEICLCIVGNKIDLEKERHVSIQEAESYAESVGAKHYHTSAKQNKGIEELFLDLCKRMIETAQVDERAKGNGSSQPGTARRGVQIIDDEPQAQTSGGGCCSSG
Chain of UniProt Q9H832 (Q9H832 whole entry): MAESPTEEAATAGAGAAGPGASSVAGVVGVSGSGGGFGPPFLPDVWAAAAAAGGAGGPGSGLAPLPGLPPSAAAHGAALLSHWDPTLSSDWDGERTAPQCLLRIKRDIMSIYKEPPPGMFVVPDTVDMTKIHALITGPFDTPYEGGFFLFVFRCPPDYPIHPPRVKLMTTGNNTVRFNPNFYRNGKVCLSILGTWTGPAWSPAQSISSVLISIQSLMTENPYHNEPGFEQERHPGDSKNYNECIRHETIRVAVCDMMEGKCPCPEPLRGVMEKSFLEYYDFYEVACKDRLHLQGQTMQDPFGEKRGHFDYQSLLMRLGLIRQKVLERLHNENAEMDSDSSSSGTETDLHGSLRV
Chain of UniProt Q9Y508 (Q9Y508 whole entry): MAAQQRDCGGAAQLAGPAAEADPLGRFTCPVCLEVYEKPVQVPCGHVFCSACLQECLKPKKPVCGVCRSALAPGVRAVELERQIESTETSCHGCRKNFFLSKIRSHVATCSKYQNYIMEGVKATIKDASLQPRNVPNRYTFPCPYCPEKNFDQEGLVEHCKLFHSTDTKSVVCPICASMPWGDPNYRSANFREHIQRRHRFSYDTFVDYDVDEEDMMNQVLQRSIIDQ
Chain of UniProt Q9H944 (Q9H944 whole entry, one chain of several): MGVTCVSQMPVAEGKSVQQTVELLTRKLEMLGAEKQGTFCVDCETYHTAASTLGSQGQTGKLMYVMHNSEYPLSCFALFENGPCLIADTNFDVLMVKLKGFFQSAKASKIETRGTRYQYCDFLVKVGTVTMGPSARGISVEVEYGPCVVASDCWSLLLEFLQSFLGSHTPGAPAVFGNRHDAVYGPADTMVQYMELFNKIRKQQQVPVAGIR

With UniProt Q9H832|Q9H832-2, the NP40-soluble protein abundance by setting is: (concentration: 0.1mM) 1.04 ± 0.06; (concentration: 0.5mM) 0.987 ± 0.061; (concentration: 1mM) 0.9687 ± 0.0042; (concentration: 2mM) 1.12 ± 0.056; (concentration: 4mM) 0.927 ± 0.013; (concentration: 6mM) 0.934 ± 0.043. The NP40-soluble protein abundance was found to be 0.91 ± 0.034 (concentration: 8mM) and 0.963 ± 0.064 (concentration: 10mM).

Turning to UniProt Q9H944|B7ZBQ3, the NP40-soluble protein abundance came to 1 ± 0.046 (concentration: 0.1mM); 1.01 ± 0.05 (concentration: 0.5mM); 0.928 ± 0.034 (concentration: 1mM); 0.984 ± 0.019 (concentration: 2mM); 0.976 ± 0.025 (concentration: 4mM); 0.986 ± 0.029 (concentration: 6mM). Moreover, the NP40-soluble protein abundance by setting is: (concentration: 8mM) 0.9381 ± 0.0083; (concentration: 10mM) 0.934 ± 0.029.

As for RAB21 (UniProt Q9UL25), the NP40-soluble protein abundance amounted to 0.998 ± 0.058 (concentration: 0.1mM); 0.967 ± 0.036 (concentration: 0.5mM); 0.87 ± 0.016 (concentration: 1mM); 0.862 ± 0.011 (concentration: 2mM); 0.837 ± 0.029 (concentration: 4mM); 0.84 ± 0.039 (concentration: 6mM). Further, the NP40-soluble protein abundance worked out at 0.812 ± 0.048 (concentration: 8mM) and 0.813 ± 0.093 (concentration: 10mM).

RNF114 (UniProt Q9Y508): the NP40-soluble protein abundance (concentration: 0.1mM) amounted to 0.95 ± 0.011; the NP40-soluble protein abundance (concentration: 0.5mM) turned out to be 0.967 ± 0.032; the NP40-soluble protein abundance (concentration: 1mM) was 0.924 ± 0.041; the NP40-soluble protein abundance (concentration: 2mM) stood at 0.91 ± 0.068; the NP40-soluble protein abundance (concentration: 4mM) was determined as 0.895 ± 0.057; the NP40-soluble protein abundance (concentration: 6mM) was 0.897 ± 0.056. Moreover, the NP40-soluble protein abundance is 0.876 ± 0.072 (concentration: 8mM) and 0.888 ± 0.084 (concentration: 10mM).

As for UniProt Q9C0B5|Q9C0B5-2, the NP40-soluble protein abundance is, setting by setting: (concentration: 0.1mM) 1.02 ± 0.049; (concentration: 0.5mM) 0.949 ± 0.024; (concentration: 1mM) 0.96 ± 0.018; (concentration: 2mM) 0.938 ± 0.012; (concentration: 4mM) 0.903 ± 0.018; (concentration: 6mM) 0.909 ± 0.019. Also, the NP40-soluble protein abundance was 1.02 ± 0.03 (concentration: 8mM) and 0.997 ± 0.029 (concentration: 10mM).
